# A selection: hits, their analogues and other compounds. The true share with any hit is near 6.6%.
# TGFb SMAD3 inh: qHTS for Inhibitors of TGF-b; HepG2 CAGA-GFP TGF-b/SMAD3 reporter, GFP fluorescence, 18 h; TGF-beta stimulated, 500 pg/mL final; Potency, µM (doses to about 46.1 µM), for the others: at the top dose activity, negative = inhibition, actives largely listed as inhibitors; hit rate 1.2% among 410,000; note: % is set by controls: 0 for no effect and ±100 for the full control effect; nearly all actives have a fitted effect of over 65% in size
#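 Inhibition of TGF-beta-driven CAGA-GFP reporter expression in HEPG2 cells is measured by cellular GFP fluorescence after 18 h stimulation with 500 pg/mL recombinant TGF-beta in 1% FBS medium at 37 degrees C.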
# KB-V1 cytotox: qHTS assay for MDR1-selective chemotherapeutics: Primary screen using the drug-selected MDR subline cells KB-V1 | KB-V1 MDR cells viability, CellTiter-Glo, 72 h | hit rate 3.4% among 400,000 | Potency, µM (top dose mostly 46.1 µM), usual class: cytotoxic; note: % is set by controls: 0 for no effect and ±100 for the full control effect; nearly all actives have a fitted effect of over 60% in size
#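 Luminescent ATP read-out (CellTiter-Glo, 10 min) measures survival of drug-selected KB-V1 MDR cells after 72 h, 37 degrees C compound exposure. Medium: phenol-red-free DMEM, 10% FBS. Values from fitted concentration-response curves.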
# KB-3-1 tox: qHTS assay for MDR1-selective chemotherapeutics: Primary screen using the parental adenocarcinoma cell KB-3-1. AID 1347075, 2019. Potency, µM (series often up to 46.1 µM), actives largely listed as cytotoxic. hit rate 1.4% among 400,000. KB-3-1 viability, CellTiter-Glo ATP luminescence, 72 h; note: % is set by controls: 0 for no effect and ±100 for the full control effect; nearly all actives have a fitted effect of over 60% in size
#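 Cytotoxicity measured as CellTiter-Glo luminescence after 72 h at 37 C. Compound titrations were pinned onto drug-naive KB-3-1 parental adenocarcinoma cells grown in DMEM with 10% FBS, and normalized data fitted to concentration-response curves.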
# HepG2 tox: qHTS for Inhibitors of TGF-b: Cytotox Counterscreen | HepG2 CAGA-GFP viability, ATP luminescence, 18 h | hit rate 0.76% among 410,000 | Potency, µM (highest dose often 46.1 µM), for the others: at the highest dose activity change, negative = cytotoxicity, actives largely listed as cytotoxic
#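 HepG2 CAGA-GFP cells (1000/well, DMEM with 1% FBS) received compound, then TGF-beta at 500 pg/mL final, and were incubated 18 hours at 37 degrees C. Viability was read by CellTiter-Glo luminescence. Media-only wells were set as complete cell-killing and DMSO as no toxicity.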
# HT1080NT lethal: qHTS for induction of synthetic lethality in tumor cells producing 2HG: qHTS for the HT-1080-NT fibrosarcoma cell line | HT-1080-NT fibrosarcoma viability, CellTiter-Glo ATP luminescence, 48 h | hit rate 1.6% among 360,000 | Potency, µM (series often up to 46.1 µM), inactives show at the highest dose activity, negative = less viability, hits mostly cytotoxic;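 note: NT is the 2HG producing partner of a matched IDH1 knockdown line; 0% = DMSO-treated cells and -100% = media-only wells without cells; nearly all actives have a fitted effect of over 55% in size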
#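 A 48-hour cytotoxicity screen used HT-1080-NT cells plated 2 hours before compound delivery. ATP-based CellTiter-Glo luminescence measured viability, normalized to DMSO and no-cell controls.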
# HT1080 IDH1KD tx: qHTS for induction of synthetic lethality in tumor cells producing 2HG: qHTS for the HT-1080-IDH1KD cell line; hit rate 2% among 360,000; AID 686971, 2013; Potency, µM (doses to about 46.1 µM), for inactives: at the top dose activity, negative = toxicity, most hits filed as cytotoxic; HT-1080 IDH1 knockdown viability, ATP luminescence, 48 h;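 note: 0% = DMSO wells and -100% = cell-free medium wells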
#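 Viability of IDH1-knockdown HT-1080 fibrosarcoma cells was assessed by CellTiter-Glo after 48 h at 37 °C with titrated compound; concentration-effect curves were classified by fit quality and response size.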
# * = called active by the depositor; i = inactive; ? = inconclusive; . = no result shown. Calls come from the whole dose curve; as a rule, active = well fitted curve in the direction sought with a large enough effect; inconclusive = small, poorly fitted or top-dose-only effect, or another doubt; inactive = no such curve, though single readings can be large; an effect the other way counts as inactive or inconclusive. Potency is the fitted concentration of half-maximal effect.
SMILES,TGFb SMAD3 inh,KB-V1 cytotox,KB-3-1 tox,HepG2 tox,HT1080NT lethal,HT1080 IDH1KD tx
NC(=O)COc1cc2oc(=O)c3c(c2cc1Cl)CCCC3,1.3%,8.2µM*,i,-8.5%,15.0%,13.2%
COc1ccccc1NC(=O)CSc1nnc(-c2ccccc2C)o1,19.6%,i,i,-39.7%,.,.
Cc1ccc(NC(=O)C2CCC(CNS(=O)(=O)c3ccc4c(c3)CCCC(=O)N4)CC2)c(C)c1 (stereo not given),-32.8%,i,i,-4.3%,.,.
CN(C)/C=C1\C=Cc2ccccc21,?,i,i,-27.0%,.,.
CCOc1cccc(C(=O)Nc2ccc(N3CCCC3)cc2)c1,-0.2%,i,?,-0.1%,-6.8%,-24.0%
Cc1ccc(CNC(=O)CCn2nc(-c3ccc(Cl)cc3)ccc2=O)cc1,?,23.1µM*,i,2.0%,1.5%,-14.2%
COc1ccc(O)c(C(=O)CC(=O)c2ccc(F)cc2)c1,?,2.91µM*,?,-45.8%,-16.1%,?
Cc1cc2ncn(-c3ncnc4scc(-c5ccccc5)c34)c2cc1C,-18.3%,4.11µM*,i,-14.4%,-7.3%,-0.5%
COc1ccc(-c2nn(C)c(=O)c3ccccc23)cc1NC(=O)Cn1nc(C)c2ccccc2c1=O,-11.5%,20.6µM*,i,-6.5%,?,?
CSc1nc2cc(S(=O)(=O)N3CCCCC3)ccc2s1,-22.1%,14.6µM*,?,-3.2%,-12.0%,-17.3%
COc1ccc2cc(C(=O)C3CCCN(Cc4cccc(C)n4)C3)ccc2c1 (stereo not given),?,i,i,-29.7%,?,23.1µM*
C[C@H](CO)N1C[C@H](C)[C@@H](CN(C)Cc2ccc(Cl)c(Cl)c2)Oc2c(NC(=O)CCC(F)(F)F)cccc2C1=O,12.6µM*,i,?,-92.4%,-23.6%,-14.4%
COc1cc(C=NNC(=O)c2ccccc2-n2cccc2)ccc1O,5.8%,i,?,-12.7%,?,-29.6%
CCc1ccccc1NC(=O)C(=O)NCC(c1cccnc1)N1CCN(c2ccccc2F)CC1 (stereo not given),-3.7%,i,i,-8.6%,.,.
Cc1cc(/C([O-])=C(/C(=S)Nc2ccc(F)cc2)[n+]2ccccc2)c(C)n1-c1ccc(F)cc1,-1.0%,23.1µM*,i,-19.2%,-0.5%,-7.3%
Cn1nc(-c2ccncc2)nc2c(=O)n(C)c(=O)nc1-2,1.26µM*,?,1.84µM*,-96.4%,.,.
COc1ccc(C(=O)c2sc3nc(C)cc(-c4cccs4)c3c2N)cc1,44.6%,i,i,-22.3%,-12.4%,-20.5%
CCN(c1ccc(NS(=O)(=O)c2cc(Cl)ccc2Cl)cc1)C(C)C,-20.0%,?,?,-22.1%,?,?
CCCC(=O)Nc1cc(-c2nn(C)c(=O)c3ccccc23)ccc1OC,7.9%,?,?,-14.8%,-2.5%,-7.2%
CCN(CC)c1c([N+](=O)[O-])c(=O)n(C)c2ccccc12,-7.8%,?,i,-11.6%,0.6%,-6.7%
CN(C)S(=O)(=O)c1cccc(NC(=O)CNc2cccc(S(=O)(=O)N3CCCCC3)c2)c1,-9.1%,i,?,-27.3%,-10.9%,-16.3%
O=C(Nc1ccc(Cl)c(C(F)(F)F)c1)c1ccco1,?,?,i,-38.0%,-4.9%,-1.0%
CCCc1ccc(-c2cc(C(=O)NN3CCOCC3)c3ccccc3n2)cc1,0.1%,5.17µM*,i,-1.9%,-7.6%,?
